Most compounds without a hit are left out; they make up all but 3.6% or so of the library.
Pf apPOL inh: Pf-apPOL DNA polymerase inhibition | inhibition, % at 10 µM | Recombinant Pf-apPOL, molecular beacon fluorescence, 1.5 h | actives 0.25% (n = 210,000)
mHTT CaM bind: inhibitors of human mutant huntingtin-calmodulin interaction; P42858; AID 1671202; inhibition, % at 15 µM; actives 3.6% (n = 190,000); AlphaScreen His-mHTT/GST-CaM binding, luminescence
Numbers stand for hits; i = inactive; nt = no result given. No stated cut-off is given here; in the data, active means inhibition above about 50%; inactive means the rest.

SMILES	Pf apPOL inh	mHTT CaM bind
CCOc1ccc(C2=NC3(CCN(C)CC3)NC(c3cc(Cl)ccc3O)C2)cc1 (centres undefined)	i	i
CCOc1ccc(C(=O)N2CCC3(CC2)NC(=O)c2cc(C)ccc2N3CC)cc1	i	i
Cc1csc(=Nc2ccccc2)n1CC(O)c1ccc([N+](=O)[O-])cc1 (centres undefined)	i	83
NNc1nnc2c(n1)[nH]c1ccccc12	i	100.0
COc1ccc(-c2cc3nc4c(c(=O)n3[nH]2)CN(C(=O)c2ccc(OC)nc2)CC4)cc1	i	i
O=C1/C(=C/c2ccc([N+](=O)[O-])cc2)C=C(c2ccccc2)N1c1ccc(F)cc1	i	i
CN(C)CCN(C(=O)CN1C(=O)c2ccccc2C1=O)c1nc2ccc(Cl)cc2s1	i	84
Cc1nnc2cc(N3CCN(Cc4csc5c4CCCC5)CC3)cnn12	i	i
N=C1S/C(=C\c2ccc(-c3cccc(F)c3)o2)C(=O)N1c1nccs1	i	62
Cc1ccc(-n2c(SCc3cccc([N+](=O)[O-])c3)nc3[nH]ncc3c2=O)cc1Cl	i	58
O=C(c1cccc(N2CCNC(c3ccccc3)C2)n1)N1CCN(c2ccc(F)cc2)CC1 (centres undefined)	i	50.7
O=C(c1ccc(C#CC2(O)CCCCC2)cc1)N1CCN(c2ccc([N+](=O)[O-])cc2)CC1	i	56
CN1CCN(c2ccc(/C=C3\Sc4ccccc4C3=O)cc2[N+](=O)[O-])CC1	i	72
COc1ccccc1Oc1coc2cc(OC(=O)c3ccc4c(c3)OCO4)ccc2c1=O	i	i
O=C(CCc1nc2ccccc2n(Cc2ccc(F)cc2)c1=O)NCc1ccccc1Cl	i	i
COc1cc(C2N(c3ccc(Cl)cc3)C(=O)C3CCCN32)cc(OC)c1OC (centres undefined)	i	i
CC(C)(C)c1csc(-c2ccc(C=C(C#N)C(=O)c3cccs3)cc2)n1	i	nt
Cc1cc(Cl)ccc1N1CCC(C(=O)NCC2CC2)C1=O (centres undefined)	i	i
COC(=O)C12CC3CC(CC(NC(=O)c4ccc(=O)oc4)(C3)C1)C2	66	i
O=C1OCCN1C(=O)[C@H]1[C@H](c2ccc([N+](=O)[O-])cc2)C(c2ccccc2)=NN1c1ccc(Br)cc1	i	i
O=C(c1ccoc1)N1CCC(Cc2nnc(-c3ccccc3)o2)CC1	i	i
O=C1OCCN1C(=O)[C@H]1[C@H](c2ccc(F)cc2)C(c2ccc(F)cc2)=NN1c1ccccc1	i	i
O=C(Cc1ccccc1Cl)Nc1nnc(C2CC(=O)N(c3ccccc3)C2)o1 (centres undefined)	i	51
N#CC1=C(O)NC(=O)C([n+]2ccccc2)C1c1ccccc1I (centres undefined)	i	i
NNC(=O)c1c(NC(=O)c2ccccc2)sc2c1CCC2	i	64.3
SMILES	Pf apPOL inh	mHTT CaM bind
N#Cc1c(SCC(=O)NC2CC2)sc2c(O)cc(=O)[nH]c12	nt	i
CC(=O)N1N=C(c2ccc([N+](=O)[O-])cc2)CC1c1ccccc1 (centres undefined)	i	i
COc1c(C(=O)N2CCN(C)CC2)sc2ccccc12	i	i
CC(=NNC1=NCCN1Cc1ccccc1)c1ccc(Cl)cc1	i	nt
CCc1ccc(C(O)CN2CCN(c3ncccn3)CC2)cc1 (centres undefined)	i	i
Cc1sc2ncnc(Nc3ccc(N4CCCCC4)cc3)c2c1C	i	i
Cn1ncc(N2CCCC(C(=O)Nc3ccc4c(c3)OCO4)C2)cc1=O (centres undefined)	i	72
CC(C)NC(=O)c1ccc(OCC2CCN(C(=O)c3ccccc3)CC2)cc1	i	i
CC[N+]1(CC(O)COc2ccc(C(C)(C)CC(C)(C)C)cc2)CCCC1 (centres undefined)	i	84
CC1=NN(C(=O)CCCc2ccccc2)C(O)(c2ccc(Br)cc2)C1 (centres undefined)	i	58
CC1CCCCN1CCCNC(=O)C1CCN(S(=O)(=O)N2CCC3(CC2)OCCO3)CC1 (centres undefined)	i	i
O=c1c2c(ncn2Cc2cccc(F)c2)n(-c2ccc(F)cc2)c(=O)n1CC1CC1	i	i
COc1ccccc1CNS(=O)(=O)c1ccc(OC)c(OC)c1	i	i
O=C(O)COCC(=O)Nc1ccccn1	i	nt
O=C1OC(c2cccc(Cl)c2)=N/C1=C\c1cccs1	i	53
COc1ccc(C2SCCN2C(=O)c2ccccc2C(=O)O)cc1Br (centres undefined)	i	i
Cc1ccc(-n2c(SCc3ccccc3)nc3[nH]ncc3c2=O)cc1	i	i
COc1cccc(-c2nc(C=Nc3cc([N+](=O)[O-])ccc3C)c(O)o2)c1	i	i
N#CC1=C(S)NC(=O)C([n+]2ccccc2)C1c1ccc(F)c(Br)c1 (centres undefined)	i	i
Brc1ccc2ncnc(N3CCCC3)c2c1	i	i
Fc1ccc(C2Nc3ccccc3C3C=CCC32)cc1 (centres undefined)	i	87
O=C(Nc1ccc(Br)cn1)c1ccc(-c2ccc(Cl)cc2)o1	i	i
O=C(N1CCC(CSC2=NCCS2)CC1)C12CC3CC(CC(C3)C1)C2	i	i
CNC(=O)N1CCCC(C)(C(=O)NCc2cccc(OC)c2)C1 (centres undefined)	i	i
COc1ccc(-c2c(C(=O)N3CCCCC3)nc3ccccn23)cc1	i	i
SMILES	Pf apPOL inh	mHTT CaM bind
COc1ccc(Cl)cc1NC(=O)c1cnn2c(C(F)(F)F)cc(-c3ccco3)nc12	i	i
Cc1ccc(S(=O)(=O)N=C2C=CC(=NS(=O)(=O)c3ccc(C)cc3)C=C2)cc1	i	i
Cc1cccc(OCC(=O)N2CCc3c(c(-c4nc(-c5ccc(F)cc5)no4)nn3C)C2)c1	i	i
COc1ccc(-c2ccc(OC)c([C@H]3[C@@H]4C=CCC[C@@]4(C)C(=O)N3Cc3ccccc3)c2)cc1	i	i
Cc1ccccc1Cn1cc(S(=O)(=O)N2CCOCC2)ccc1=O	i	i
Cc1cccc(S(=O)(=O)N2CC3CN(C(=O)c4cccc(F)c4)CC(C2)O3)c1	i	i
Oc1ccc(Br)cc1C1=NNC(c2cccs2)C1 (centres undefined)	i	i
CCOc1ccc(NS(=O)(=O)c2ccc(NS(=O)(=O)c3ccccc3)cc2)cc1	i	i
N#CC1=C(N)C(C#N)(C#N)C(c2ccc(I)cc2)C=C1C1CC1 (centres undefined)	i	58.0
COc1cc(/C=C2/C(=O)N(c3ccc(Cl)c(Cl)c3)N=C2C)ccc1OCC(=O)O	i	51.0
COc1ccccc1NS(=O)(=O)c1ccc2[nH]c(=O)sc2c1	i	i
COc1ccccc1[C@@H]1C(c2cccc(C)c2)=NN(c2ccc(Br)cc2)[C@H]1C(=O)N1CCOC1=O	i	i
Cc1cc(C)cc(NC(=O)C2CCCN(C(=O)c3ccccc3F)C2)c1 (centres undefined)	i	97.3
CN1C(=O)C(O)(CC(=O)c2ccc(F)cc2)c2ccccc21 (centres undefined)	i	i
N#C/C(=C\c1ccc(-c2cc(Cl)cc(Cl)c2)o1)c1nn(CCO)c(N)c1C#N	i	58
Cc1cccc(OCC(=O)N2CCc3c(c(C(=O)NCc4ccc(F)cc4)nn3C)C2)c1	i	55.2
O=C1c2c(O)cc(O)cc2OC(c2ccc(O)c(O)c2)C1O (centres undefined)	i	nt
CC(C)CC1=NN(C(=O)c2ccccc2Cl)C(O)(C(F)(F)F)C1 (centres undefined)	i	i
O=C(O)c1cccc2c1NC(c1ccccc1Br)C1CC=CC21 (centres undefined)	i	i
O=C(CCc1cccc2[nH]ccc12)Nc1ccccc1	i	i
CC1(C)C2CCC1(C)C(OCC(O)CN1CCCCC1)C2 (centres undefined)	i	i
Cc1cccc(NC(=O)C2CCCN(c3cnn(Cc4ccccc4)c(=O)c3)C2)c1C (centres undefined)	i	i
CC(=O)Nc1ccc2nc(-c3ccc(-c4nc5ccc(NC(C)=O)cc5[nH]4)cc3)[nH]c2c1	i	nt
